# Screens from PubChem.
# In the library only some 21% were active in any assay of this set; here they are far more common.
# ClpP mod = qHTS Assay for Activators of ClpP; ATP-dependent Clp protease proteolytic subunit (Bacillus subtilis (strain 168)), P80244; purified B. subtilis ClpP, FRET peptide cleavage, 20 min; Potency, µM (series often up to 57.5 µM), inactives show at the highest dose activity change, negative = active; 340,000 compounds, 1.9% hits; active means well fitted falling curve with a large enough effect; inconclusive means small, poorly fitted or top-dose-only effect; inactive means no such curve, though single readings can be large or run the other way; further: potency means the concentration at half of the fitted maximal effect; the source files actives as falling curves though it sought activators and does not explain the sign; nearly all actives have a fitted effect of over 65% in size
# Target sequence (P80244 whole entry, looked up): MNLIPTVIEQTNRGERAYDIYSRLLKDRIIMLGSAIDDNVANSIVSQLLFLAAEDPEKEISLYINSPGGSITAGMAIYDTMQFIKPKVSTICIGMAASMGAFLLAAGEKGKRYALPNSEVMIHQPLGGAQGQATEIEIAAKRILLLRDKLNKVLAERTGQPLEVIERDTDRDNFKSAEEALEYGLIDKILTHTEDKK
#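 Purified B. subtilis ClpP, 10 microg/mL final in Tris/HCl pH8 with KCl, BSA, glycerol and Tween-20, cleaved an Abz/nitrotyrosine-quenched decapeptide. Fluorescence (ex 320, em 430) was read at 0 and 20 min at room temperature. Delta was normalized to 5.8 microM ADEP and DMSO/no-enzyme controls.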
# DRD3 antagonist = qHTS of D3 Dopamine Receptor Antagonist: qHTS. 360,000 compounds, 2.5% hits. D3R cells, DiscoveRx beta-arrestin luminescence, antagonist mode; stronger effect = lower value. max response, negative = inhibition, %. D(3) dopamine receptor (Homo sapiens), P35462; in the data active means max response below about -50%; inconclusive means no clear call, values can overlap the other calls; further: on the % scale 0 is the no-effect control and ±100 the full control effect
# Target sequence (P35462 whole entry, looked up): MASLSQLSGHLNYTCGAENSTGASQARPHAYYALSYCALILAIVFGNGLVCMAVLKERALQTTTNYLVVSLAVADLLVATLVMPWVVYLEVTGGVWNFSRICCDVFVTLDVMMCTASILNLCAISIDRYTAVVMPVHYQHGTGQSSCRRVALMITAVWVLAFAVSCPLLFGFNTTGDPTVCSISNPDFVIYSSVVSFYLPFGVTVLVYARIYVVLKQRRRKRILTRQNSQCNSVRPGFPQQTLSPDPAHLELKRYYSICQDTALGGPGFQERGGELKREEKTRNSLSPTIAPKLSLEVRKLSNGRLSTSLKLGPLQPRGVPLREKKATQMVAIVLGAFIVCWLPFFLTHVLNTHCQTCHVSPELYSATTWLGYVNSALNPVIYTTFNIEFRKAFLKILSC
#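 Cells expressing the human receptor were seeded at 1500 cells/well, incubated overnight at 37 degrees C in 5% CO2, then exposed to library compounds with dopamine controls for 90 minutes at 37 degrees C before luminescent detection.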
# TDP1 cell noCPT = qHTS for Inhibitors of human tyrosyl-DNA phosphodiesterase 1 (TDP1): qHTS in cells in absence of CPT. DT40 Tdp1-/- hTDP1 cells, no CPT, ATP luminescence, 48 h. Potency, µM (top dose mostly 46.2 µM), for the others: top-dose activity change, negative = growth inhibition, actives largely listed as inhibitors. 420,000 compounds, 15% hits; further: potency means the concentration at half of the fitted maximal effect; on the % scale 0 is the no-effect control and ±100 the full control effect; nearly all actives have a fitted effect of over 55% in size
#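 Readout: luminescence from CellTiter-Glo after 30 min in the dark at RT. Cells: DT40 Tdp1-/- with stable hTDP1, 400/well. Exposure: compounds alone, ≥48 hr, 37 °C.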
# D3 ag = qHTS of D3 Dopamine Receptor Agonist: qHTS | max activation, % | AID 652048, 2013 | 410,000 compounds, 0.58% hits | D3R DiscoveRx beta-arrestin cells, luminescence, 90 min; in the data active means max activation above about 30%; further: 0% is about no effect
#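 Cells at 1500/well, incubated overnight, then treated with pinned compounds (dopamine as control) for 90 min at 37 degrees C. DiscoveRx reagent added for 30 - 60 minutes at room temperature; luminescence read.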
# IL-1B inflam inh = qHTS for Inhibitors of Inflammasome Signaling: IL-1-beta AlphaLISA Primary Screen | THP-1 LPS/ATP IL-1B secretion, AlphaLISA, 16 h; stronger effect = lower value | activity change, % at 57.5 µM | 360,000 compounds, 4.7% hits | AID 743279, 2014; in the data active means activity change below about -50%; inconclusive means mostly about -30% to -49%; further: on the % scale 0 is the no-effect control and ±100 the full control effect
#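 THP-1 cells pretreated 1 hr with compounds (up to 57.5 uM final), then stimulated with LPS (250 ng/mL final) plus ATP (1.25 mM final); secreted IL-1B measured by AlphaLISA after 16 hr, decreased signal indicating inhibition.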
# DT40 TDP1 CPT = qHTS for Inhibitors of human tyrosyl-DNA phosphodiesterase 1 (TDP1): qHTS in cells in presence of CPT | chicken DT40 Tdp1-/-;hTDP1 cells + 20 nM CPT, ATP luminescence, 48 h | Potency, µM (doses to about 46.2 µM), for the others: at the highest dose activity change, negative = growth inhibition, most hits filed as inhibitors | 420,000 compounds, 12% hits | AID 686979, 2013; further: potency means the concentration at half of the fitted maximal effect; on the % scale 0 is the no-effect control and ±100 the full control effect; nearly all actives have a fitted effect of over 55% in size
#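 Chicken DT40 Tdp1-/- cells stably complemented with human TDP1 were seeded at 400 cells/well in medium containing 20 nM camptothecin, exposed to pin-transferred compounds, and grown at 37 °C for at least 48 hr. Viability was read as ATP luminescence.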
# * = called active by the depositor; ? = inconclusive; / = not tested or not shown; [ ] = another dose, or the depositor's remark. Unless noted, the call rests on the fitted dose curve; in most records, active means well fitted inhibition curve with a large enough effect; inconclusive means small, poorly fitted or top-dose-only effect; inactive means flat fitted curve, though single readings scatter.
SMILES,ClpP mod,DRD3 antagonist,TDP1 cell noCPT,D3 ag,IL-1B inflam inh,DT40 TDP1 CPT
COc1ccc(-c2ccc(-c3nnc(-c4cc(OC)ccc4OC)o3)cc2)cc1,15.8µM*,17.5,-20.5%,13.4,-12.8,-20.6%
CCOC(=O)C1=CCN(S(=O)(=O)c2cccc(Cl)c2)C1c1ccc(F)cc1 (centres undefined),2.5%,?,?,-12.2,-20.1,?
C/C(CCc1ccccc1)=N\NC(=O)C(=O)Nc1cccc(Cl)c1,1.3%,-14.6,?,-11.6,-13.0,?
CSc1nc(N2CCN(c3ccccc3)CC2)cc(N2CCN(c3ccccc3)CC2)n1,/,7.7,-25.3%,5.6,-2.4,-0.9%
Cc1oc(-c2ccc(Cl)cc2)nc1CS(=O)CC(=O)NCCc1ccccc1 (centres undefined),-18.2%,/,?,-4.6,/,?
CC1CCc2[nH]c3ccc(C(=O)N(C)CC(=O)Nc4ccccc4C(F)(F)F)cc3c2C1 (centres undefined),-2.8%,8.9,?,0.3,-16.1,?
CCOC(=O)c1cccc(NC(=O)CN(c2ccc(OC)cc2)S(=O)(=O)c2c(C)noc2C)c1,-1.1%,4.4,?,-1.9,-14.3,-11.0%
CCOC(=O)c1oc2c(c1C)-c1nn(Cc3c(F)cccc3Cl)cc1CC2,4.2%,/,?,6.8,/,-0.5%
CC(C)CNC(=O)c1nn(Cc2ccccc2)c(=O)c2ccccc12,/,22.5,-19.8%,8.6,49.8,?
O=c1c2ccccc2nc(SCc2nc3ccccc3s2)n1CCCO,-26.1%,-11.6,?,-1.2,-9.2,?
Cc1[nH]c2ccccc2c1C(=O)CN1C(=O)C(=O)N(Cc2ccco2)C1=O,28.2µM*,-1.5,-0.6%,5.7,19.3,1.3%
COc1ccc(CCN2C(=O)NC(NS(=O)(=O)c3ccc(NC(C)=O)cc3)(C(F)(F)F)C2=O)cc1OC (centres undefined),0.2%,6.6,11.6%,1.8,15.9,-16.8%
COc1ccc(OC)c(-c2oc3ccccc3c(=O)c2O)c1,2.2%,-19.1,?,0.2,-5.9,-21.2%
CC(C)N(CCNC(=O)c1ccc(CS(=O)(=O)c2c(Cl)cccc2Cl)o1)Cc1ccccc1,-0.9%,-69.8*,?,-22.2,-8.2,20.6µM*
Cc1cccc(-c2c3c(nc4c2c(=O)n(C)c(=O)n4C)-c2ccccc2C3O)c1 (centres undefined),/,14.0,4.61µM*,5.2,7.4,5.8µM*
O=C(/C=C/c1cn(CC(O)CN2CCCCCC2)c2ccccc12)c1cccs1 (centres undefined),-10.3%,5.3,?,-26.1,-107.0*,?
CC(C)NS(=O)(=O)c1ccc2[nH]c3nc(SCC(=O)Nc4ccc(F)c(F)c4)nnc3c2c1,-0.6%,/,?,/,/,?
COc1ccc(CCC2=NCCN2C(CC(C)C)c2nc3ccccc3[nH]2)cc1 (centres undefined),0.7%,-3.1,16.4µM*,-7.2,0.0,20.6µM*
O=C(NCc1ccco1)c1cccc2c1C(=O)c1ccc(N3CCCC3)cc1S2(=O)=O,-1.9%,32.5,?,19.2,0.9,?
CCOc1ccc2oc(C(=O)OCC(=O)NC(=O)NC3CCCC3)c(C)c2c1,22.4µM*,-16.2,-14.3%,-4.3,9.9,-1.2%
CCn1c(SCC(=O)N2CCC(C)CC2)nc2c(c1=O)SCC2,-1.0%,39.7,?,10.8,20.4,?
CCCCCCCC(=O)CC[C@@H]1[C@@H](C/C=C\CCCC(=O)OC(C)C)[C@@H](O)C[C@H]1O,/,/,7.5µM*,22.1,/,7.5µM*
c1ccc(Cc2nnc3n2CCN(Cc2cnc(-c4ccccc4)s2)CC3)cc1,/,/,-14.9%,/,/,-20.4%
O=C(/C(=C\c1ccccc1)c1nc2ccccc2[nH]1)c1ccc(Cl)cc1,-3.7%,-71.5*,6.51µM*,-2.7,-99.9*,7.31µM*
CCCCn1c2nc3ccccc3nc2c2c(=O)n(CC(C)C)cnc21,-13.1%,-5.8,20.8%,-1.3,-8.9,0.6%
SMILES,ClpP mod,DRD3 antagonist,TDP1 cell noCPT,D3 ag,IL-1B inflam inh,DT40 TDP1 CPT
Cn1c(CCN2CCN(c3ccccn3)CC2)nc2cc(NC(=O)COc3ccccc3)ccc21,-2.1%,-12.9,25.9µM*,44.0*,-13.6,?
O=C(COc1ccc(F)cc1Br)N1CCN(S(=O)(=O)/C=C/c2ccccc2)CC1,-1.9%,10.9,?,-5.7,-50.3*,?
COc1ccc(CCc2cc(OC)c(OC)c(OC)c2)cc1,-5.2%,0.7,0.581µM*,-8.8,36.2,0.82µM*
COc1ccc(CNC(=O)Cn2c(=O)oc3cc(S(=O)(=O)N4CCC(C)CC4)ccc32)cc1,0.7%,/,8.2µM*,-2.9,/,8.2µM*
Cc1ccc(CNC(=O)Cn2c(=O)n(-c3ccc(Cl)cc3)c(=O)c3c(C)c(C)sc32)cc1,-1.8%,/,-4.1%,-11.2,/,-7.8%
O=C1CC[C@H](C(=O)O)N1,/,/,-11.4%,/,/,-3.3%
COc1ccc2[nH]c(-c3cccc(F)c3)cc(=O)c2c1,3.8%,?,0.231µM*,-9.5,27.0,0.326µM*
Cc1cc(C(=O)CSc2nn3c(=O)c(C(C)(C)C)nnc3s2)c(C)n1-c1ccc(F)cc1,1.2%,2.2,?,7.0,8.0,16.4µM*
O=C(CN1CCC(n2nnc3cc(C(F)(F)F)ccc32)CC1)NNC(=O)c1ccco1,-0.4%,-1.8,?,-1.4,-6.3,-18.2%
CC(C)(C)C(=O)Cn1c(=O)n(CCCCCC(=O)NCc2ccc3c(c2)OCO3)c(=O)c2sccc21,-3.1%,/,?,-7.7,/,?
O=C(COc1ccc(F)cc1)N1c2ccccc2CCc2ccccc21,3.5%,28.6,18.4µM*,1.7,-18.7,?
CC(C)N(C(=S)Nc1ccc(S(=O)(=O)N2CCOCC2)cc1)c1ccccc1,/,-12.9,?,-12.3,3.1,-17.8%
COc1cc(/C=N/NC(=O)c2cc(-c3ccccc3OC(C)C)nc3ccccc23)ccc1O,-26.3%,37.5,1.84µM*,8.8,3.2,?
Cc1c(C(=O)OCc2ccccc2)[nH]c2c1C(=O)CC(c1ccco1)C2 (centres undefined),-6.0%,-10.7,0.92µM*,-9.4,0.0,0.82µM*
